Rows were chosen to be rich in hits. Some 0.022% of all compounds tested hit in one or more screens of this group.
TSG101-PTAP inh – inhibitors of HIV-1 PTAP binding to human TSG101, validation; Q99816; Fluorescence polarization, FITC-PTAP peptide/Tsg101, 20 min; Potency, µM (doses to about 115 µM), most hits filed as inhibitors; 44,000 tested, under 10 active; further: potency means the concentration at half of the fitted maximal effect; 0% is about no effect
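qHTS FP binding, 20 min r.t.: 10 uM Tsg101 domain + 50 nM FITC-PTAP peptide, pH 7.5 HEPES buffer with TCEP and EDTA.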
B2AR arrestin ag – agonists recruiting beta-arrestin to human beta2-adrenergic receptor; P07550; HTLA Tango cells, beta-arrestin recruitment, luciferase luminescence, 18 h; Potency, µM (top dose mostly 46.1 µM), most hits filed as activators; 44,000 tested, under 10 active; AID 1347077;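 further: potency means the concentration at half of the fitted maximal effect; 0% = DMSO and full agonism = EC100 isoproterenol or metaproterenol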
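Tango cells expressing recombinant beta2-AR and beta-arrestin were treated with compounds (up to 46 microM titration) in DMEM with 1% FBS for 18 hr at 37 degrees C. Beta-arrestin recruitment drove tTA-dependent luciferase, read by luminescence; curves were fitted and classed.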
GALK inhibitor – inhibits human galactokinase; P51570; 44,000 tested, under 10 active; Potency, µM (series often up to 57.5 µM), inactives show top-dose activity, negative = inhibition, hits mostly inhibitors; recombinant GALK, Kinase-Glo ATP luminescence, 1 h;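 further: plate controls were full GALK reaction for no effect and reaction lacking GALK for full effect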
Target sequence (P51570 whole entry, looked up): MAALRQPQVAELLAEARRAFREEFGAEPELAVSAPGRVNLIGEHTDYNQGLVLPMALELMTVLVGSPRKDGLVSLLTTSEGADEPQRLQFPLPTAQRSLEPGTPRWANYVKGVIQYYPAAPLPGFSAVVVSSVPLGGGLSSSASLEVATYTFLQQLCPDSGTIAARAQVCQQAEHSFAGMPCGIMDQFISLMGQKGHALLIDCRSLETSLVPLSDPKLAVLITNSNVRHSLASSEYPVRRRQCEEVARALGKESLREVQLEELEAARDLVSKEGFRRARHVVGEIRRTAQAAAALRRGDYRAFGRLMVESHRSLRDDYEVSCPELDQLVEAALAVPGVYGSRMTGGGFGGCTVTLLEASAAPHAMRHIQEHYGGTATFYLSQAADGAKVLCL
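Reactions with and without enzyme served as controls. GALK at 5 nM phosphorylates 100 uM galactose using 35 uM ATP (HEPES pH 8.0, Mg2+) for 1 h at RT, with luminescence read 10 min after adding Kinase-Glo Plus.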
Starred values were filed as active, the others as inactive. The call rests on the fitted dose curve; in most records, active means well fitted curve in the direction sought with a large enough effect; inconclusive means small, poorly fitted or top-dose-only effect, or another doubt; inactive means no such curve, though single readings can be large; an effect the other way counts as inactive or inconclusive.

Screening CCOc1ccc(N(C)C(=O)CS(=O)(=O)c2cccc3nsnc23)cc1 returned TSG101-PTAP inh inactive, B2AR arrestin ag inactive and GALK inhibitor 3%.
`COc1ccc(-c2noc(N3CCC(C(=O)N4CCN(c5cccc(OC)c5)CC4)CC3)n2)cc1` gave TSG101-PTAP inh inactive, B2AR arrestin ag inactive and GALK inhibitor 0%.
Cn1nnnc1SCCCNCc1cc(Br)ccc1OCc1ccccc1 was read as TSG101-PTAP inh inactive, B2AR arrestin ag inactive and GALK inhibitor 5%.
COc1ccc(NS(=O)(=O)c2ccc3[nH]c4c(c3c2)CCCCC4)cc1 was read as TSG101-PTAP inh inactive, B2AR arrestin ag inactive and GALK inhibitor -1%.
CC(=O)c1[nH]c(C)c(C(=O)NCc2ccc(Cl)cc2)c1C was read as TSG101-PTAP inh inactive, B2AR arrestin ag inactive and GALK inhibitor 0%.
For CN1CCc2c(sc(NC(=O)CSc3ccc(F)cc3)c2-c2nc3ccccc3s2)C1 the results were TSG101-PTAP inh inconclusive, B2AR arrestin ag inactive and GALK inhibitor 0%.
Screening CCOc1ccc(C2CC(=O)N(c3cccc(F)c3)C3=C2C(=O)OC3)cc1 (configuration not stated) returned TSG101-PTAP inh inactive, B2AR arrestin ag inactive and GALK inhibitor 8%.
`Cc1ccc(C(=O)Nc2ccc3c(c2)N(C)C(=O)c2ccccc2S3)cc1` gave TSG101-PTAP inh inactive, B2AR arrestin ag inactive and GALK inhibitor -2%.
Cc1ccc(Cl)cc1N1CCN(C(=O)Cn2cnc3sc(C)c(S(=O)(=O)N4CCC(C)CC4)c3c2=O)CC1 was read as TSG101-PTAP inh inactive, B2AR arrestin ag inactive and GALK inhibitor -5%.
Screening CCc1ccc(NC(=O)Cn2c(C(=O)OC)cc3oc(C)cc32)cc1 returned TSG101-PTAP inh inactive, B2AR arrestin ag inactive and GALK inhibitor 5%.
Screening CCOc1ccc(C(=O)Nc2ccc(C(=O)OCc3cc(=O)n4c(C)csc4n3)cc2)cc1 returned TSG101-PTAP inh inactive, B2AR arrestin ag inactive and GALK inhibitor -1%.
`COc1ccc(-n2nc(-c3ccc(C)cc3)c3cnc4cc(F)c(F)cc4c32)cc1` gave TSG101-PTAP inh inactive, B2AR arrestin ag inactive and GALK inhibitor 8%.
O=C(Cc1ccccc1)Nc1c(C(=O)Nc2ccccc2F)oc2ccccc12 was read as TSG101-PTAP inh inactive, B2AR arrestin ag inactive and GALK inhibitor 5%.
For COc1cc(/C=C(\C#N)c2nc3ccccc3[nH]2)cc(Cl)c1OCc1ccccc1Cl the results were TSG101-PTAP inh inactive, B2AR arrestin ag inactive and GALK inhibitor 6%.
`COc1ccccc1C(=O)Nc1sc(Nc2ccccc2)nc1C(N)=O` gave TSG101-PTAP inh inactive, B2AR arrestin ag inactive and GALK inhibitor inconclusive.
Cc1ccc(-n2ncc(C(=O)NCCc3c[nH]c4ccccc34)c2C2CCN(C(=O)OC(C)(C)C)CC2)cc1C was read as TSG101-PTAP inh inactive, B2AR arrestin ag inactive and GALK inhibitor 1%.
CCOC(=O)C1CCCN(C(=O)c2ccc(NC(=O)c3nsc4ccccc34)cc2)C1 (configuration not stated) was read as TSG101-PTAP inh inactive, B2AR arrestin ag inactive and GALK inhibitor 0%.
CCOC(=O)C1CCN(C(c2ccc(C)cc2)c2c(O)cc(C)n(CCOC)c2=O)CC1 (configuration not stated) was read as TSG101-PTAP inh inactive, B2AR arrestin ag inactive and GALK inhibitor -2%.
Screening CCN1CCOC(=O)C1CC(=O)Nc1cc(Cl)ccc1OC (configuration not stated) returned TSG101-PTAP inh inactive, B2AR arrestin ag inactive and GALK inhibitor 0%.
For CCCSc1ncc(Cl)c(C(=O)Nc2ccc(S(=O)(=O)N3CCCCC3C)cc2)n1 (configuration not stated) the results were TSG101-PTAP inh inactive, B2AR arrestin ag inactive and GALK inhibitor 3%.
For CC(=O)NCc1nc2cccnc2n1Cc1ccccc1 the results were TSG101-PTAP inh inactive, B2AR arrestin ag inactive and GALK inhibitor -7%.
CC(=O)N1CCOc2cc(S(=O)(=O)NCc3ccc(F)cc3)c(C)cc21 was read as TSG101-PTAP inh inactive, B2AR arrestin ag inactive and GALK inhibitor 1%.
For CCC(Sc1nc2ccccc2c2nc(CCn3c(C)nc4ccccc43)nn12)C(=O)Nc1ccc(F)cc1 (configuration not stated) the results were TSG101-PTAP inh inactive, B2AR arrestin ag inactive and GALK inhibitor -1%.
Cc1cc(C)cc(-n2ccnc2SCC(=O)Nc2ccc(C)cc2C)c1 was read as TSG101-PTAP inh inactive, B2AR arrestin ag inactive and GALK inhibitor 4%.
For Cc1ccc(CSc2nc3cccnc3n2Cc2nc(-c3ccccc3F)oc2C)cc1 the results were TSG101-PTAP inh inactive, B2AR arrestin ag inactive and GALK inhibitor 6%.
For COc1ccc(CNS(=O)(=O)c2cc3c(cc2Cl)N(C(C)=O)CCO3)cc1 the results were TSG101-PTAP inh 35µM*, B2AR arrestin ag inactive and GALK inhibitor 0%.
`COc1cccc(CNC(=O)C2CCN(Cc3cc4ccccc4n3Cc3ccc(C)cc3)CC2)c1` gave TSG101-PTAP inh inactive, B2AR arrestin ag inactive and GALK inhibitor -8%.
Screening COc1ccc(OC)c(NC(=O)CN2C(=O)COc3ccc(S(=O)(=O)NC4CCCC4)cc32)c1 returned TSG101-PTAP inh inactive, B2AR arrestin ag inactive and GALK inhibitor -1%.
Screening COc1ccc(OC)c(CNC(=O)C2CCN(c3nc4ccccc4nc3C(F)(F)F)CC2)c1 returned TSG101-PTAP inh inactive, B2AR arrestin ag inactive and GALK inhibitor -1%.
`COc1ccc(C2=NC(C)(C)N(CC(=O)Nc3cccc(C)c3)C2=O)cc1` gave TSG101-PTAP inh inactive, B2AR arrestin ag inactive and GALK inhibitor -3%.
For Cc1ccc(Cn2cc(S(=O)(=O)c3cccc(C)c3)c(=O)c3cc(F)c(N4CCOCC4)cc32)cc1 the results were TSG101-PTAP inh inactive, B2AR arrestin ag inactive and GALK inhibitor 3%.
Screening Cc1ccc(CN(Cc2ccco2)C(=O)c2ccccc2Cl)o1 returned TSG101-PTAP inh inactive, B2AR arrestin ag inactive and GALK inhibitor 3%.
Cc1cc(OCC(=O)Nc2sc3c(c2C#N)CCC(C)C3)ccc1Cl (configuration not stated) was read as TSG101-PTAP inh inactive, B2AR arrestin ag inactive and GALK inhibitor 0%.
For CCN1CCc2c(sc(NC(=O)CSc3ccccc3)c2-c2nc3ccccc3s2)C1 the results were TSG101-PTAP inh 40µM*, B2AR arrestin ag inactive and GALK inhibitor -7%.

Compound activity: PubChem BioAssay, National Center for Advancing Translational Sciences (NCATS)
